Results filed as inconclusive are left out. Active and inactive are the calls of the source. Calls follow the shape of the dose curve; as a rule, active = well fitted inhibition curve with a large enough effect; inconclusive = small, poorly fitted or top-dose-only effect; inactive = flat fitted curve, though single readings scatter.
Columns and labels:
Assay in all cases: qHTS profiling for inhibitors of Plasmodium falciparum proliferation (AID 504749); also: nearly all actives have a fitted effect of over 60% in size
Details in all cases: P. falciparum in erythrocytes, SYBR Green DNA, 72 h; series mostly up to 28.7 µM
ATS95 = system: ATS95
How it was run: (§1)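 Three-day growth assay of blood-stage parasites in erythrocytes (0.3% parasitemia, 2.5% hematocrit) at 37 C, 5% CO2, quantified by SYBR Green DNA staining after overnight detergent lysis.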

C2A = system: C2A
How it was run: as §1

CP185 = system: CP185
How it was run: as §1

CP215 = system: CP215
How it was run: as §1

CP237 = system: CP237
How it was run: as §1

CP250 = system: CP250
How it was run: as §1

CP252 = system: CP252
How it was run: as §1

CP256 = system: CP256
How it was run: as §1

CP262 = system: CP262
How it was run: as §1

CP265 = system: CP265
How it was run: as §1

CP268 = system: CP268
How it was run: as §1

CP305 = system: CP305
How it was run: as §1

CP315 = system: CP315
How it was run: as §1

CP325 = system: CP325
How it was run: as §1

CP329 = system: CP329
How it was run: as §1

CP335 = system: CP335
How it was run: as §1

DIV30 = system: DIV30
How it was run: as §1

JCK = system: JCK
How it was run: as §1

PC26 = system: PC26
How it was run: as §1

SC27B = system: SC27B
How it was run: as §1

Measured: Potency

C[N+](C)(C)CC(=O)[O-]
inactive: ATS95 | C2A | CP185 | CP215 | CP237 | CP250 | CP252 | CP256 | CP262 | CP265 | CP268 | CP305 | CP315 | CP325 | CP329 | CP335 | DIV30 | JCK | PC26 | SC27B

— PubChem BioAssay (NCATS)
